Most compounds without a hit are left out; they make up all but 1.4% or so of the library.
Sa ugtP lethal – growth inhibition of S. aureus ugtP deletion strain. 330,000 tested, 0.54% active. growth inhibition, % (concentration not given with the values). S. aureus RN4220 ugtP deletion, OD600 growth, 16 h; in the data active = growth inhibition above about 68%
PfHsp40 yeast – restores yeast growth despite PfHsp40 toxicity; S. cerevisiae expressing PfHsp40, growth rescue, ATP luminescence; growth rescue, % at 12.5 µM; 340,000 tested, 0.68% active; AID 504582; in the data active = growth rescue above about 28%, passing the limit was not always enough; inconclusive = no clear call, values can overlap the other calls;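 also: yeast W303a lacking pdr1 and pdr3 grown in galactose medium; growth measured after three days at 30 °C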
Sa RN4220 lethal – kills Staphylococcus aureus RN4220. S. aureus RN4220 growth, OD600, 16 h. inhibition, % (no concentration beside the values). 330,000 tested, 0.33% active. AID 1259311; in the data active = inhibition above about 85%
PrP UTR inh – inhibition of PrP 5' UTR reporter expression; 340,000 tested, 0.35% active; cell-based PrP 5' UTR mRNA reporter, plate reader; inhibition, % (no concentration beside the values); AID 488862; in the data active = inhibition above about 52%
BJeLR lethal – BJeLR cell viability loss; BJeLR (HRASV12) viability, CellTiter-Glo ATP luminescence, 48 h; AID 1554; 300,000 tested, 0.17% active; inhibition, % (concentration not given with the values); in the data active = inhibition above about 50%; inconclusive = no clear call, values can overlap the other calls
Y pestis TopoI – Y. pestis Topo-I inhibition via cleavage products. Y. pestis Topo-I cleavage product accumulation, plate reader. activity, % at 10 µM. 360,000 tested, 0.064% active; in the data active = activity above about 50%, passing the limit was not always enough; inconclusive = no clear call, values can overlap the other calls
Hits are given with their value; ! = a repeat was not active.

For O=C(CC(Nc1ccccc1)C(=O)O)c1ccccc1 (stereo not drawn) the results were Sa ugtP lethal inactive, PfHsp40 yeast inactive, Sa RN4220 lethal inactive, PrP UTR inh inactive, BJeLR lethal inactive and Y pestis TopoI inactive.
O=[N+]([O-])c1ccccc1-c1cc(-c2ccccc2)cc(-c2ccccc2)[n+]1Cc1ccccc1Cl was read as Sa ugtP lethal 98.3, Sa RN4220 lethal 86.0 and BJeLR lethal inactive.
Screening C#CCOCCOCCOCCNc1nc(N2CCN(C(=O)CCCCCCCCCCNC(=O)[C@H](CCCCN)n3cc(C[C@@H](C)CC)nn3)CC2)nc(N2CCN(C(=O)CCCCCCCCCCNC(=O)[C@H](CCCN=C(N)N)n3cc(C[C@@H](C)CC)nn3)CC2)n1 returned PfHsp40 yeast 25.6, PrP UTR inh inactive and Y pestis TopoI inactive.
Screening COc1ccc(C2C=CCN(C(=O)Oc3ccccc3)CC(=O)N2Cc2ccc(F)cc2)cc1 (stereo not drawn) returned Sa ugtP lethal inactive and Sa RN4220 lethal inactive.
Screening COc1ccc(C=c2sc(=CC(=O)c3ccc(C)cc3)[nH]c2=O)c(OC)c1 returned Sa ugtP lethal 88.6 and Sa RN4220 lethal inactive.
CCN(CC)c1ccc(N2C(=O)CSC2=S)cc1 was read as Sa ugtP lethal 33.1, PfHsp40 yeast inactive, Sa RN4220 lethal inactive, PrP UTR inh inactive, BJeLR lethal inactive and Y pestis TopoI inactive.
Screening COc1ccc(CC2CN3C(=NCC3Cc3ccc(O)cc3)N2CC(C)NC(=O)CCC2CCCCC2)cc1 (stereo not drawn) returned Sa ugtP lethal inactive and Sa RN4220 lethal inactive.
Screening CCCCOc1ccc(C(=O)NNC(=S)NC(=O)CC)cc1 returned Sa ugtP lethal 98, PfHsp40 yeast 61, Sa RN4220 lethal 94, PrP UTR inh inactive, BJeLR lethal inactive and Y pestis TopoI inactive.
Cc1ccc(Nc2c(-c3ccccc3O)nc3cnccn23)cc1 was read as Sa ugtP lethal inactive, PfHsp40 yeast 58, Sa RN4220 lethal inactive, PrP UTR inh inactive, BJeLR lethal inactive and Y pestis TopoI inactive.
For O=C1NCC(c2ccccc2)N(CCc2cccc3ccccc23)C1=O (stereo not drawn) the results were Sa ugtP lethal inactive and Sa RN4220 lethal inactive.
For CC(C)N1CCN(c2ccc(OC[C@H]3CO[C@](Cn4cncn4)(c4ccc(Cl)cc4Cl)O3)cc2)CC1 the results were PfHsp40 yeast 222, PrP UTR inh inactive and Y pestis TopoI inactive.
O=C(CCCCCCC(=O)Nc1ccccc1)NO was read as Sa ugtP lethal inactive, PfHsp40 yeast inactive, Sa RN4220 lethal inactive, PrP UTR inh inactive, BJeLR lethal 72 and Y pestis TopoI inactive.
`Nc1nc2ncc(CNc3ccc(C(=O)N[C@@H](CCC(=O)O)C(=O)O)cc3)nc2c(=O)[nH]1` gave Sa ugtP lethal inactive, PfHsp40 yeast inactive, Sa RN4220 lethal inactive, PrP UTR inh inactive, BJeLR lethal inactive and Y pestis TopoI inactive.
For Cc1cc(C(=O)NC(c2ccccc2)[C@@]2(C)CC2C(C)C(=O)Nc2ccc3ccccc3c2)n(C)n1 (stereo partly drawn) the results were Sa ugtP lethal inactive and Sa RN4220 lethal inactive.
For O=C(c1ccc(CS(=O)Cc2ccc(Cl)cc2)o1)N1CCN(c2ccccc2F)CC1 (stereo not drawn) the results were Sa ugtP lethal 99, PfHsp40 yeast inactive, Sa RN4220 lethal inactive, PrP UTR inh inactive, BJeLR lethal inactive and Y pestis TopoI inactive.
For O=C(c1ccc(-c2nc3ccccc3s2)s1)N1CCOCC1 the results were Sa ugtP lethal inactive, Sa RN4220 lethal inactive and BJeLR lethal inactive.
For Cn1cccc1/C=C1\SC(=Nc2ccccc2)NC1=O the results were Sa ugtP lethal inactive, PfHsp40 yeast inactive, Sa RN4220 lethal inactive, PrP UTR inh inactive, BJeLR lethal inactive and Y pestis TopoI inactive.
CCCCSc1nc(C)cc(SCC(=O)N/N=C/c2cccc(OC)c2O)n1 was read as PfHsp40 yeast 104, PrP UTR inh inactive, BJeLR lethal inactive and Y pestis TopoI inactive.
O=C(Nc1ccc(Cl)cc1C(=O)O)c1ccc2c(c1)C(=O)N(Cc1ccco1)C2=O was read as Sa ugtP lethal 100, PfHsp40 yeast inactive, Sa RN4220 lethal inactive, PrP UTR inh inactive, BJeLR lethal inactive and Y pestis TopoI inactive.
COc1ccc(/C=C/C(=O)NCC2COc3ccccc3O2)c(OC)c1 (stereo not drawn) was read as Sa ugtP lethal 98.7, PfHsp40 yeast inactive, Sa RN4220 lethal inactive, PrP UTR inh inactive, BJeLR lethal inactive and Y pestis TopoI inactive.
For Cc1ccc(C2C(C(=O)c3cc4ccccc4o3)=C(O)C(=O)N2c2cc(C)on2)cc1 (stereo not drawn) the results were PfHsp40 yeast inactive, PrP UTR inh inactive, BJeLR lethal inactive and Y pestis TopoI 84.7.
COc1ccc(C(=O)NC(=S)NNC(=O)c2ccc(C)cc2)cc1 was read as Sa ugtP lethal inactive, PfHsp40 yeast 143, Sa RN4220 lethal inactive, PrP UTR inh inactive, BJeLR lethal inactive and Y pestis TopoI inactive.
`CC(NC(=S)NC1CCCCC1)c1ccccc1` (stereo not drawn) gave Sa ugtP lethal inactive, PfHsp40 yeast inactive, Sa RN4220 lethal inactive, PrP UTR inh inactive, BJeLR lethal inactive and Y pestis TopoI inactive.
`COCc1ccc(O)c2ncccc12` gave Sa ugtP lethal 98, PfHsp40 yeast inactive, Sa RN4220 lethal 98, PrP UTR inh inactive, BJeLR lethal inactive and Y pestis TopoI inactive.
For Cc1cc(OCCCCN2C(=O)NC(C)(C)C2=O)ccc1[N+](=O)[O-] the results were Sa ugtP lethal inactive, PfHsp40 yeast inactive, Sa RN4220 lethal inactive, PrP UTR inh inactive, BJeLR lethal inactive and Y pestis TopoI inactive.
Clc1ccc2[nH]c(-c3ccccc3)cc2c1 was read as Sa ugtP lethal inactive, PfHsp40 yeast 65.4, Sa RN4220 lethal inactive, PrP UTR inh inactive, BJeLR lethal inactive and Y pestis TopoI inactive.
COc1ccc(CN2CCC(=O)N(C(CO)Cc3ccccc3)CC2)cc1 (stereo not drawn) was read as Sa ugtP lethal inactive and Sa RN4220 lethal inactive.
Screening CCCC(=O)NC(=S)Nc1ccc(N2CCN(C(=O)c3cccs3)CC2)cc1 returned Sa ugtP lethal active, PfHsp40 yeast inactive, Sa RN4220 lethal inactive, PrP UTR inh inactive, BJeLR lethal inactive and Y pestis TopoI inactive.
For N#CC(=Cc1ccc(Cl)cc1Cl)c1n[nH]c(Cn2cncn2)n1 the results were Sa ugtP lethal inactive and Sa RN4220 lethal inactive.
Screening Clc1ccc(COC(Cn2ccnc2)c2ccc(Cl)cc2Cl)c(Cl)c1 (stereo not drawn) returned Sa ugtP lethal 100, PfHsp40 yeast 91, Sa RN4220 lethal 100, PrP UTR inh inactive, BJeLR lethal inactive and Y pestis TopoI 60!.
For CCc1ccccc1NC(=O)C1CCCN1S(=O)(=O)c1ccc(-c2ccc(=O)[nH]n2)s1 (stereo not drawn) the results were Sa ugtP lethal 88.3, PfHsp40 yeast inactive, Sa RN4220 lethal 95.6, PrP UTR inh inactive, BJeLR lethal inactive and Y pestis TopoI inactive.
Screening COc1ccc(S(=O)(=O)n2nc(-c3cc(OC)c(OC)c(OC)c3)cc2N)cc1OC returned Sa ugtP lethal inactive, PfHsp40 yeast inactive, Sa RN4220 lethal inactive, PrP UTR inh inactive and Y pestis TopoI inactive.
